{"source": "ChEMBL document CHEMBL3433997", "about": "“St. Jude Leishmania screening dataset” (2016)", "data": [{"target": "Glucose transporter (Leishmania mexicana) (UniProt O61059)", "assay": "ST_JUDE_LEISH: Cytotoxicity at 2uM final concentration against transgenic Leishmania Mexicana promastigotes LmGT2 that are glucose transport deficient and complemented with the L. Mexicana glucose transporter 2. Activity is measured by DNA content using SYBR green in vitro", "type": "functional", "units": {"inhibition": "%"}, "values": [{"compound": "O=C(Nc1ccc(OC2CCN(Cc3ccccc3)C2)c(Cl)c1)c1ccc(F)cc1", "note": "(stereo not given)", "inhibition": 4.21}, {"compound": "Cc1[nH]c(C)c(-c2ccc(OCc3ccc(OC(F)(F)F)cc3)nc2)c(=O)c1Br", "inhibition": 3.44}, {"compound": "Nc1nc(N)c2c(Oc3cccc(Cl)c3)cccc2n1", "inhibition": -1.1}, {"compound": "Oc1ccc(CCNc2nc(NCCCOc3cc(CN4CCCCC4)ccc3F)nc(N3CCNCC3)n2)cc1", "inhibition": 5.14}, {"compound": "COc1cc(-c2nnc(SCC(=O)Nc3cc(C)on3)n2C)cc(OC)c1O", "inhibition": 7.59}, {"compound": "COc1ccc(C2SCC(=O)N2CCc2ccc(OC)c(OC)c2)cc1", "note": "(stereo not given)", "inhibition": 2.36}, {"compound": "O=C(NC1CCCc2ccccc21)[C@@H]1CCCN1C(=O)c1ccc(O)c(-c2cccc([N+](=O)[O-])c2)c1", "note": "(stereo not given in full)", "inhibition": 2.82}, {"compound": "O=C(COc1ccc(F)cc1)NC1CCN(c2ccnc3cc(Cl)ccc23)C1", "note": "(stereo not given)", "inhibition": 6.88}, {"compound": "Cc1cc(-c2cccc(CNCc3ccc(F)cc3)c2)ccc1S(=O)(=O)NCCN1CCCC1", "inhibition": 0.1}, {"compound": "Cc1cc(C2CCN(CCCCNC(=O)c3ccc(-c4ccc(C(F)(F)F)cc4)cc3)CC2)c(C)cc1OCCOC1CCCCO1", "note": "(stereo not given)", "inhibition": 2.21}, {"compound": "Cn1nc(-c2ccc(NC(=O)Nc3cc(C(F)(F)F)ccc3F)c(F)c2)c2cnc(NCCCn3ccnc3)nc21", "inhibition": 0.5}, {"compound": "COc1cc(OC)cc(-c2nc3ccc(OCCN(C)C)c(C#N)c3[nH]2)c1", "inhibition": 2.21}, {"compound": "COc1cc(NC(=O)c2c(-c3c(Cl)cccc3Cl)noc2C)c(OC)cc1Cl", "inhibition": 3.12}, {"compound": "CCCc1cc(OC)c(C[C@H]2c3cc(O)c(Cl)cc3CCN2C)cc1OC", "inhibition": 1.4}, {"compound": "CC(CN1CCN(C)CC1)C(=O)Nc1ccc(-c2ccc(-c3nc4cc(F)ccc4[nH]3)cc2)cc1", "note": "(stereo not given)", "inhibition": 8.04}, {"compound": "CC(=O)c1cccc(S(=O)(=O)NCCCNc2nc3cc(C)cc(C)c3cc2C#N)c1", "inhibition": -1.77}, {"compound": "COc1c(C2CCN(CCCCNC(=O)c3ccc(-c4ccc(C#N)cc4)nc3)CC2)ccc2c1CCCC2", "inhibition": 0.52}, {"compound": "Cc1cc([N+](=O)[O-])ccc1NC(=O)Nc1cccc(C(F)(F)F)c1", "inhibition": 4.81}, {"compound": "CN1CCN(c2cc3c(cc2Cl)CCN3C(=O)Cc2ccc(Cl)c(NC(=O)Nc3cccc(C#N)c3)c2)CC1", "inhibition": -0.22}, {"compound": "CN1CCN(c2ccnc3ccc(NC(=O)Nc4ccc(-c5ccncc5)c(C#N)c4)cc23)CC1", "inhibition": -2.77}, {"compound": "O=C(C=Cc1cccs1)Nc1ccc(-c2nc3ccccc3[nH]2)cc1", "inhibition": 3.04}, {"compound": "COc1cc(Cc2cnc(N)nc2N)cc(OCCCCC2SC(=O)NC2=O)c1OC", "note": "(stereo not given)", "inhibition": 1.34}, {"compound": "COc1ccc(S(=O)(=O)NC2CCN(CCCOc3ccnc4cc(Cl)ccc34)C2)cc1OC", "note": "(stereo not given)", "inhibition": 2.88}, {"compound": "CN1CCCC1CCNCc1cccc(-c2cnc(N(C)C3CCCCC3)nc2)c1", "note": "(stereo not given)", "inhibition": 101}, {"compound": "O=C(Cn1cc(C(F)(F)F)cc(Cl)c1=O)N1CCN(S(=O)(=O)c2ccc(Cl)cc2)CC1", "inhibition": -0.25}, {"compound": "COc1ccc(CN2CCC(NCc3ccc(C(F)(F)F)cc3)CC2)cc1", "inhibition": 14}, {"compound": "CN(C)CCCOc1ccccc1CN1CC[C@H](NC(=O)c2ccc(Cl)c(Cl)c2)C1", "inhibition": -2.05}, {"compound": "Cc1ccccc1C1CCN(C2CCC(NC(=O)/C=C/c3ccc(C(F)(F)F)cc3F)CC2)CC1", "note": "(stereo not given)", "inhibition": 0.34}, {"compound": "Cc1cccc(NC(=O)NCc2ccccc2)n1", "inhibition": 2.38}, {"compound": "Nc1nc(N)c2c(n1)CCc1cc(Br)ccc1-2", "inhibition": 2.4}, {"compound": "CN(c1ccccc1C(=O)Nc1ccccc1Oc1ccccc1)S(=O)(=O)c1ccccc1", "inhibition": 5.08}, {"compound": "O=c1cc(NCCCNC2CCc3ccc(Cl)cc32)[nH]c2ccccc12", "note": "(stereo not given)", "inhibition": 1.83}, {"compound": "Nc1oc2c(CN3CCCCCC3)c(O)ccc2c(=O)c1-c1nc2ccccc2s1", "inhibition": 2.85}, {"compound": "NC1=NC(CCc2ccccc2)N(c2ccccc2)C(N)=N1", "note": "(stereo not given)", "inhibition": 9.31}, {"compound": "Cc1nc(C)c(-c2ccc(Sc3ccc(Cl)cc3)cc2)c(O)c1Br", "inhibition": -1.9}, {"compound": "Cc1c(Cn2ncc(N3CCC(N)CC3)c(Cl)c2=O)cccc1NC(=O)Nc1ccc(-c2ccccc2)cc1", "inhibition": 5.11}, {"compound": "Fc1ccc2[nH]c(-c3ccc(-c4ccc(CNCCc5ccncc5)cc4)cc3)nc2c1", "inhibition": 2.26}, {"compound": "CS(=O)(=O)c1ccc(CCNCc2ccc(-c3ccc(CN(C(=O)C4CC(=O)c5ccccc54)C4CCN(Cc5ccccc5)CC4)cc3)nc2)cc1", "note": "(stereo not given)", "inhibition": 2.34}, {"compound": "CCCCn1c(-c2ccco2)nc2c(c(=O)c3ccccc3n2C)c1=O", "inhibition": 4.14}, {"compound": "Cc1cc(N)c2cc(NC(=O)c3cc4ccccc4s3)ccc2n1", "inhibition": -0.52}]}]}
